# Compound activity from PubChem.
# Most compounds without a hit are left out; they make up all but 11% or so of the library.
# Tau fluor cs: Counterscreen qHTS for Inhibitors of Tau Fibril Formation, Fluorescence Polarization | tau K18 P301L Alexa594 fluorescence, heparin fibrillization | Potency, µM (top dose mostly 57.7 µM), for inactives: at the top dose activity change, negative = decrease | actives 0.93% (n = 280,000) | AID 1463, 2008; further: potency means the concentration at half of the fitted maximal effect; nearly all actives have a fitted effect of over 55% in size
#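 Human K18 P301L tau (15 uM unlabeled plus 0.24 uM Alexa 594-labeled, final) in 100 mM sodium acetate pH 7 was mixed with compound and 20 uM heparin and incubated 6 hr at 37 C.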
# Tau fibril ThT: qHTS for Inhibitors of Tau Fibril Formation, Thioflavin T Binding | recombinant tau K18 P301L (four-repeat tau fragment), heparin-induced fibrillization, ThT fluorescence | Potency, µM (titrated, usually from 57.4 µM), for the others: at the top dose activity, negative = inhibition, usual class: inhibitors | actives 2.1% (n = 270,000); further: potency means the concentration at half of the fitted maximal effect; nearly all actives have a fitted effect of over 55% in size
# Target sequence (P10636 561-689 P618L limits assumed): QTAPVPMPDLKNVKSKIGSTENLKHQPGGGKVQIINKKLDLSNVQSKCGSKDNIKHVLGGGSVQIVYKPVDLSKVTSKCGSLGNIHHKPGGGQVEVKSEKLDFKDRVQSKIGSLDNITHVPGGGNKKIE
#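 Heparin-induced (20 uM) aggregation of recombinant human K18 P301L tau, 15 uM unlabeled with 0.24 uM labeled, pH 7 acetate buffer, 6 hr at 37 C with compound. Fibrils quantified by 30 uM ThT fluorescence after 1 hr ambient incubation.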
# Coupling enz: qHTS Assay for Inhibitors of Fructose-1,6-bisphosphate Aldolase from Giardia Lamblia: Coupling assay counterscreen; coupling enzyme system counterscreen, AmpLite Red fluorescence; AID 2472, 2010; activity change, negative = inhibition, % at 58.2 µM, hits read low; actives 0.67% (n = 290,000); in the data active means activity change below about -30%
#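 First, compound is pin-transferred into glyceraldehyde-3-phosphate coupling-enzyme reagent at 57.5 uM final and held 10 min at RT. Next, substrate, coupling system and AmpLite Red are added. After 20 min RT, fluorescence (525/598 nm) is read.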
# G9a block: qHTS Assay for Inhibitors of Histone Lysine Methyltransferase G9a; G9a H3K9 monomethylation, AlphaScreen, 2 h; actives 8.8% (n = 350,000); AID 504332, 2011; Potency, µM (highest dose often 102 µM), without a hit: at the top dose activity, negative = inhibition, usual class: inhibitors; further: potency means the concentration at half of the fitted maximal effect; nearly all actives have a fitted effect of over 75% in size
# Target sequence (Q96KQ7 913-1193 limits assumed): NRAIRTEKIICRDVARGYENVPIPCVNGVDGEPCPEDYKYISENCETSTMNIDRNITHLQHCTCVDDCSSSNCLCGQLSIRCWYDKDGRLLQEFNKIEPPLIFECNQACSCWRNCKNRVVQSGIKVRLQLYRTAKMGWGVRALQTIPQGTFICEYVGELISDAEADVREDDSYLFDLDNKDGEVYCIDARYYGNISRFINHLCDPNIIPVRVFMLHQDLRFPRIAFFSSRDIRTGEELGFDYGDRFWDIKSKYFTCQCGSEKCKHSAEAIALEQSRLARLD
#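 G9a (20 nM) preincubated 15 min RT with compounds, then 500 nM biotinylated H3K9 peptide and 20 uM SAM added; 2 h RT reaction. Monomethyl-H3K9 product detected by AlphaScreen with anti-H3K9me1 antibody, streptavidin donor and anti-rabbit IgG acceptor beads.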
# Sfp PPTase inh: qHTS Assay for Inhibitors of Bacillus subtilis Sfp phosphopantetheinyl transferase (PPTase). Biochemical Sfp PPTase activity, qHTS. Potency, µM, for the others: largest response in the series, negative = inhibition, actives largely listed as inhibitors. actives 3.5% (n = 310,000);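 further: the enzyme is Sfp with the accession as filed and its product quenches rhodamine fluorescence; potency means the concentration at half of the fitted maximal effect; 0% = enzyme reaction without inhibitor and -100% = no enzyme wells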
#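 Sfp 15 nM + cpd, 15 min RT; start w/ rhodamine-CoA 5 uM, BHQ-2-YbbR 12.5 uM (final); 50 mM Hepes pH 7.6, 10 mM MgCl2, 0.01% NP-40, 0.01% BSA; read 525/598 nm at 0 and 30 min.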
# Tau FP inhib: qHTS for Inhibitors of Tau Fibril Formation, Fluorescence Polarization; Potency, µM (series often up to 57.7 µM), inactives show top-dose activity, negative = inhibition, usual class: inhibitors; actives 0.39% (n = 280,000); K18 P301L tau heparin fibrillization, Alexa594 FP, 6 h; further: potency means the concentration at half of the fitted maximal effect; nearly all actives have a fitted effect of over 55% in size
#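 Read-out: fluorescence polarization of Alexa 594-labeled tau (0.24 uM), 555 nm excitation, 632 nm emission. Mixtures held 15 uM unlabeled K18 P301L, compound and 20 uM heparin, pH 7 acetate buffer, incubated 6 hr at 37 C.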
# Numbers without * were called inactive; u = inconclusive; x = not tested or not shown; [ ] = remark or other dose. Unless noted, the call rests on the fitted dose curve; in most records, active means well fitted curve in the direction sought with a large enough effect; inconclusive means small, poorly fitted or top-dose-only effect, or another doubt; inactive means no such curve, though single readings can be large; an effect the other way counts as inactive or inconclusive. Unless noted, on the % scale 0 is the no-effect control and ±100 the full control effect.
SMILES,Tau fluor cs,Tau fibril ThT,Coupling enz,G9a block,Sfp PPTase inh,Tau FP inhib
O=c1[nH]c2ccc(Cl)cc2c(-c2ccccc2)c1SC(=S)N1CCCCC1,-27%,-17%,-2,11µM*,14µM*,-1%
Cn1c2c(c3ccccc31)CCN1CCC[C@]21c1ccccc1,x,x,0,40µM*,-9%,x
COC(=O)CC1C(=O)NCCN1C(=O)c1ccccc1 (centres undefined),6%,6%,1,8%[12.7 µM],14%,-1%
COc1ccc(N2CCN(CCNS(=O)(=O)c3cccc4nsnc34)CC2)cc1,-4%,-13%,1,u,20%,9%
COCCSc1ccccc1C(=O)Nc1cc(C)on1,-2%,-2%,-14,1.1µM*,32µM*,-3%
Cc1ccc(S(=O)(=O)Nc2cc(C(F)(F)F)ccc2N2CCOCC2)cc1,-12%,-2%,0,u,1%,1%
O=C(NCCn1cc(SCc2ccccc2)c2ccccc21)c1cccs1,5.6µM*[quencher],u,x,-28%[59 µM],x,u
Cc1ccc(OCc2nc3ccccc3n2Cc2ccccc2Cl)cc1,-14%,u,x,8%[59 µM],x,-3%
CCOC(=O)c1cc(-c2ccccc2)sc1N,u,u,0,8.9µM*,22µM*,12%
Cc1cccc(C)c1NC(=O)CSc1nc2[nH]c(=O)cc(O)c2s1,x,x,x,-9%[12.7 µM],x,x
Cc1ccc(-c2csc(NC(=O)CN3CC(C)OC(C)C3)n2)cc1 (centres undefined),x,x,-3,22%,5%,x
COc1ccc2c(c1)C(c1ccccc1OC)CC(=O)O2 (centres undefined),-7%[81.3 µM],u,-1,35µM*,0%,-12%[81.3 µM]
N#C/C(=C\c1ccccc1[N+](=O)[O-])c1nc(C2CC2)cs1,u,u,3,20µM*,-12%,6%
CCCc1[nH][nH]c(=O)c1C(c1cccc(Cl)c1)C(C#N)C#N (centres undefined),-22%,-17%,-2,79µM*,-10%,u
COc1ccc(NC(=O)c2cc(-c3ccccc3)nc3c2cnn3C(C)C)c(OC)c1,x,x,x,8%[12.7 µM],x,x
COc1ccc(CNS(=O)(=O)c2cc(C(=O)Nc3cc(Cl)cc(Cl)c3)ccc2F)cc1,3.5µM*[quencher],8%,x,1%[59 µM],x,3.5µM*
Cc1ccc(Cl)cc1N1CCN(Cc2nc3ccsc3c(=O)[nH]2)CC1,-16%,-13%,0,2.8µM*,3%,10%
FC(F)(F)c1cc(-c2ccc(Cl)cc2)nc(NCc2cccnc2)n1,-18%,-8%,0,34%[12.7 µM],79µM*,-7%
CN(C)CCCn1c(=O)n(Cc2ccco2)c(=O)c2c3c(sc21)CCCCC3,-4%,-8%,3,u,20µM*,-2%
Cc1ccc(S(=O)(=O)Nc2nc3ccccc3nc2NCC2CCCO2)cc1 (centres undefined),-14%,-16%,4,-5%,21%,5%
CNCc1ccccc1Sc1cc(O)ccc1O,18µM*[quencher],18µM*,-30,1µM*,22µM*,32µM*
Fc1ccc(NC(=S)N2CCn3cccc3C2c2cccnc2)cc1 (centres undefined),-6%,-9%,-1,u,4%,2%
COc1ccc(CCN2C(=O)C(O)=C(C(C)=O)C2c2ccccc2OC)cc1OC (centres undefined),-6%,-19%,7,5%[12.7 µM],4%,-6%
COc1ccc(C2C(C(=O)OCC3CCCO3)=C(C)NC3=C2C(=O)CC(c2ccco2)C3)cc1O (centres undefined),-13%,-17%,-1,-17%,56µM*,-1%
O=C(OCC#CCSc1nnc(-c2ccc([N+](=O)[O-])cc2)o1)c1cccs1,u,u,-5,32µM*,5%,u
SMILES,Tau fluor cs,Tau fibril ThT,Coupling enz,G9a block,Sfp PPTase inh,Tau FP inhib
O=C(Nc1ccccc1F)Nc1cccc2ccc(O)cc12,14µM*[quencher],16µM*,-22,50µM*,-24%,u
N#Cc1c(-n2ncnc2-c2ccc(F)cc2)sc2c1CCCCC2,-25%,u,x,u,x,-12%
CC(C)c1ccc(NC(=O)[C@H]2CSCN2C(=O)[C@@H]2CCC(=O)N2)cc1,x,x,-3,x,1%,x
CCC(C)NS(=O)(=O)c1ccc(S(=O)(=O)N(CC(=O)Nc2ccccc2)CC2CCCO2)cc1 (centres undefined),-21%,-9%,1,-5%[59 µM],24%,1%
Cc1ccc(S(=O)(=O)N2CCC(=O)CC2)cc1,x,x,1,51%,12%,x
O=C(NCc1n[nH]c(=S)n1-c1ccc(Br)cc1)c1ccc(S(=O)(=O)N2CCCC2)cc1,-4%,0%,2,2.5µM*,-1%,2%
N/C(Cn1cncn1)=N\NC(=O)C(=O)Nc1ccc(Cl)cc1Cl,-6%,u,1,-3%[12.7 µM],14%,1%
O=[N+]([O-])c1cccc2c(S(=O)(=O)N3CCCCC3)cccc12,x,x,-3,56µM*,-3%,x
COc1cc([N+](=O)[O-])ccc1NC(=O)/C=C\C(=O)O,-13%,-10%,9,-45%,23%,0%
CCOc1ccccc1C(=O)N(Cc1cccs1)c1ccc(Cl)cc1,-23%,u,x,22%[59 µM],x,-2%
CCC(NC(=O)Nc1nnc(C(F)(F)F)s1)(C(F)(F)F)C(F)(F)F,-2%,8%,-10,u,39%,-5%
C=CCNc1nc(C(=O)OCC(=O)Nc2ccccc2C(F)(F)F)cs1,x,x,x,24%[12.7 µM],x,x
O=S(=O)(c1cccc(-c2n[nH]c(=S)n2Cc2ccccc2)c1)N1CCOCC1,-11%,-9%,4,x,-26%,-7%
Clc1ccc(-c2nc3n(n2)Cc2ccccc2-3)cc1,1%,-10%,-5,u,1%,1%
O=C1CCC(C(=O)N2CCc3c(Cl)cccc3C2)CN1CCCN1CCOCC1 (centres undefined),x,x,x,40µM*,14%,x
COc1ccccc1N1CCN(C(c2cc3ccc(C)cc3[nH]c2=O)c2nnnn2C2CCCC2)CC1 (centres undefined),-10%,u,-34*,28µM*,40µM*,0%
COC(=O)[C@@]1(Cc2ccc(OC)cc2)[C@H]2c3cc(C(=O)N(C)C)n(CCc4ccc(O)c(OC)c4)c3C[C@H]2CN1C(=O)c1ccccc1,0%,1%,1,x,21%,4%
